VACV Venus inh = qHTS for Stage-Specific Inhibitors of Vaccinia Orthopoxvirus: Venus Reporter Primary qHTS. 330,000 compounds, 0.46% hits. Potency, µM (top dose mostly 36.5 µM), for the others: at the top dose activity change, negative = inhibition, usual class: inhibitors. Vaccinia virus Venus reporter expression, fluorescence; calls by dose curve; tested in A549 cells; also: potency is read from the fitted curve at half-maximal effect; nearly all actives have a fitted effect of over 30% in size
FMDV inh = High Throughput Screening for Foot and Mouth Disease Virus Antivirals. Potency, µM (top dose mostly 57.9 µM), inactives show top-dose activity change, negative = inhibition, most hits filed as inhibitors. FMDV antiviral cell-based qHTS. AID 1159524, 2015. 410,000 compounds, 1.2% hits; calls by dose curve; tested in HEK293T cells; also: read-out not given here; potency is read from the fitted curve at half-maximal effect; nearly all actives have a fitted effect of over 45% in size
MARV entry inh = qHTS for inhibitors of binding or entry into cells for Marburg Virus. Marburg virus pseudotyped entry inhibition, cell reporter. Potency, µM (series often up to 37.8 µM), inactives show top-dose activity change, negative = inhibition, hits mostly inhibitors. 300,000 compounds, 1.8% hits. AID 540276, 2011; calls by dose curve; tested in HEK293 cells; also: potency is read from the fitted curve at half-maximal effect
LASV entry inh = qHTS for Inhibitors of binding or entry into cells for Lassa Virus | Lassa virus pseudotype entry inhibition, cell reporter | 300,000 compounds, 1.2% hits | Potency, µM (top dose mostly 37.9 µM), inactives show at the top dose activity change, negative = inhibition, most hits filed as inhibitors; calls by dose curve; tested in HEK293 cells; also: potency is read from the fitted curve at half-maximal effect; nearly all actives have a fitted effect of over 50% in size
VACV mCherry inh = qHTS for Stage-Specific Inhibitors of Vaccinia Orthopoxvirus: mCherry Reporter Primary qHTS; Vaccinia virus mCherry reporter infection, fluorescence; Potency, µM (series often up to 36.5 µM), for inactives: at the highest dose activity change, negative = inhibition, usual class: inhibitors; 310,000 compounds, 0.63% hits; AID 720579, 2013; calls by dose curve; tested in A549 cells; also: potency is read from the fitted curve at half-maximal effect; nearly all actives have a fitted effect of over 35% in size
HCMV antiviral = qHTS Assay for inhibitors of the human cytomegalovirus (HCMV). HFF cells, HCMV-luciferase reporter, 72 h; hits give low values. activity change, negative = inhibition, % at 57.5 µM. 410,000 compounds, 4.5% hits. AID 1259415, 2018; in the data active = activity change below about -60%; inconclusive = no clear call, values can overlap the other calls; inactive = above about -39%
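HFF cells seeded 16 h at 37C, treated with compounds, infected with luciferase-reporter HCMV at MOI 1 PFU/cell; luciferase read at 72 h post infection, normalized to buffer-only and Salinomycin controls.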
An asterisk follows results filed as active; i = inactive; ? = inconclusive; · = not tested or not shown; [ ] = another dose, or the depositor's remark. Rows were chosen to be rich in hits. Some 6.5% of all compounds tested hit in one or more screens of this group. % is scaled to controls: 0 for no effect and ±100 for the full control effect.

SMILES	VACV Venus inh	FMDV inh	MARV entry inh	LASV entry inh	VACV mCherry inh	HCMV antiviral
CCCn1c2ccccc2c2nnc(SC(CC)C(=O)Nc3cc(C)on3)nc21 (stereo unspecified)	?	-21.8%	12.6µM*	?	·	-2.5
CCc1ccc(CN(C)C(=O)c2cc(COc3cccc4cnccc34)on2)cc1	·	?	·	·	·	-99.0*
Cc1cc(C)nc(NC(=NCCc2c[nH]c3ccccc23)NC(=O)c2ccco2)n1	?	?	11.2µM*	?	?	-18.5
O=C(Nc1ccc2ccccc2c1)c1nc(S(=O)(=O)Cc2ccccc2F)ncc1Cl	-18.7%	·	·	·	-20.1%	·
CN(C(=O)Cn1cc([N+](=O)[O-])ccc1=O)C1CCCCC1	3.6%	-18.2%	1.26µM*	8.9%	-11.8%	0.2
CS(=O)(=O)c1ccc(-c2cccc3c2OC(CNC(=O)c2cc(C4CC4)[nH]n2)C3)cc1 (stereo unspecified)	1.7%	-13.0%	·	·	-7.9%	·
CCN(CC)c1nc(NC2CCN(C)CC2)c2cc(OC)c(OC)cc2n1	?	·	·	·	-35.9%	·
CC(C)(C)CC(=O)Nc1nnc(C(F)(F)F)s1	-9.7%	-8.5%	15.6%	1.7%	-14.6%	-19.2
Cc1ccc2nc(-c3cccc(Cl)c3)c(Nc3ccc4c(c3)OCO4)n2c1	2.9%	30.8%	2.3%[46.1 µM]	16.1%[46.1 µM]	-0.2%	26.9
O=Cc1c(-c2ccc(Cl)cc2)oc2ccc(O)cc12	-15.0%	23.5%	?	18.9%[46.1 µM]	-28.0%	78.0
CC(C)S(=O)(=O)c1oc(-c2cccs2)nc1S(=O)(=O)c1ccc(F)cc1	-12.7%[7.34 µM]	22.4µM*	?	?	-17.9%[7.34 µM]	-101.6*
O=C(c1ccc(CSc2nc3ccncc3n2Cc2ccccc2F)cc1)N1CCCCCC1	-21.0%	-10.0%	25.0%[46.1 µM]	·	-26.2%	-15.7
COc1ccc(CCN2C(=O)c3[nH]nc(-c4ccccc4O)c3C2c2cccc(OC)c2)cc1 (stereo unspecified)	?	-12.0%	12.6µM*	?	?	-71.2*
CC(C)OCCCN1C(=O)c2[nH]nc(-c3ccccc3O)c2C1c1ccc(OCc2ccccc2)cc1 (stereo unspecified)	?	-5.2%	?	?	?	-98.4*
Clc1ccccc1CN1CCc2nc(N3CCN(c4ncccn4)CC3)ncc2C1	-25.8%	31.6µM*	·	-1.8%[46.1 µM]	-13.2%	-29.3
Cc1ccc(NC(=O)CCl)cc1S(=O)(=O)N1CCCCCC1	-14.5%	22.4µM*	?	-24.8%	-11.5%	-97.7*
CN(C)S(=O)(=O)c1cccc(C(=O)NC2CCSc3ccccc32)c1 (stereo unspecified)	-7.1%	18.0%	18.0%[46.1 µM]	2.4%[46.1 µM]	i	-10.6
CCOC(=O)C(Cc1cc(N)c(Oc2ccc(OC)cc2)c(N)c1)NC(C)=O (stereo unspecified)	-5.4%	7.1%	1.4%	0.4%	-9.5%	5.6
Cc1ccc(N2C(=O)NC(=O)/C(=C\C=C\c3ccco3)C2=O)cc1	·	20µM*	·	·	·	-99.7*
CN(C)CCCN(C(=O)CCc1ccccc1)c1nc2ccc(F)cc2s1	-12.1%	-14.6%	-28.9%	-18.2%	-12.2%	-11.9
Cc1ccccc1-n1c(SCC(N)=O)nc2sc(-c3ccccc3)cc2c1=O	?	-17.8%	-5.6%	0.1%	·	21.2
Cc1nc(NCCCn2ccnc2)c2ccccc2n1	-9.8%	-8.0%	-24.5%	16.5%	-14.0%	-7.6
CCC(NC(=O)CNC(=O)CNC(=O)c1ccc(Cl)cc1Cl)c1ccc(C)cc1 (stereo unspecified)	-19.1%	15.8%	-4.9%[46.1 µM]	-27.7%[46.1 µM]	-25.0%	-34.8
COc1ccc(C(=O)Nc2ccc(N3CCN(C(=O)c4ccccc4C)CC3)cc2)cc1	-17.7%	?	-20.8%	-23.6%	i	-82.1*
C[C@@H]1O[C@H](O[C@H]2C[C@@H](O)[C@]3(CO)[C@H]4[C@H](O)C[C@]5(C)[C@@H](C6=CC(=O)OC6)CC[C@@]5(O)[C@H]4CC[C@]3(O)C2)[C@@H](O)[C@H](O)[C@H]1O	·	·	0.0651µM*	·	·	·
C=C1C(=O)[C@]23C[C@H]1CC[C@H]2[C@]1(C)[C@@H](OC(C)=O)CC[C@@](C)(C(=O)OC)[C@H]1C[C@@H]3OC(C)=O	?	11.2µM*	·	·	?	-100.0*
